This is one part of a sample in which hits are shown more often than they occur.
Pf Dd2 inh – blocks in vitro growth of P. falciparum Dd2. P. falciparum Dd2 growth, SYBR Green, 72 h. hit rate 4.3% among 120,000. Potency, µM (doses to about 28.9 µM), actives largely listed as inhibitors; active means well fitted inhibition curve with a large enough effect; further: nearly all actives have a fitted effect of over 65% in size
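Readout: SYBR Green fluorescence, 485 nm excitation, 535 nm emission, after ~16 h lysis at 37C. Before that, Dd2-infected red cells (2.5% hematocrit) grew 72 h with compound, 29 uM top final concentration.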
Hits are given with their value; n = inactive; ! = not confirmed by another sample; [ ] = dose if it differs, or a comment.

SMILES	Pf Dd2 inh
O=C(NC1CCCC1)c1ccc(CSc2nc3cccnc3n2Cc2ccc(F)cc2)cc1	n
CCS(=O)(=O)N(C1CC1)C1CCOC2(CCN(C(=O)c3ccc(F)cc3)CC2)C1 (configuration not stated)	n
CCC(CC)C(=O)NC[C@H]1O[C@@H](CC(=O)N2CCN(c3ccccn3)CC2)[C@H](O)[C@@H]1O	n
O=C(C1CC1)N1CCC(c2nc(C3CCOCC3)no2)C1 (configuration not stated)	n
CCn1c(C2CCN(C(=O)CCn3nnnc3C)CC2)nn(C)c1=O	n
CCCCN1C(=O)c2ccccc2C(C(=O)NCc2ccccn2)C12CCCCC2 (configuration not stated)	n
O=C(Nc1ccc(Oc2ccccc2F)cc1)C1CCCCN1C(=O)c1cccnc1 (configuration not stated)	n
COc1ccc(-c2nc3sc(CCNC(=O)c4ccc(C(C)(C)C)cc4)c(C)n3n2)cc1	1.1µM
CCn1ccnc1CN(C)Cc1cn(C)nc1-c1ccc(Oc2ccccc2)cc1	n
CS(=O)(=O)N1CCC(C2CCN(Cc3ccncc3)C2)CC1 (configuration not stated)	n
Cc1ccc(C(=O)N2CCCC(n3cc(-c4nc(C5CC5)no4)nn3)C2)s1 (configuration not stated)	n
CC(=O)Nc1ccc([C@@H](O)[C@H]2COCC(=O)N2CCCc2ccccc2)cc1	n
CC(=O)N[C@@H]1CN(C(=O)CCc2c[nH]c3ccccc23)C[C@H]1CO	n
CCc1ncc2c(N3CC4CCC(C3)N4CC(F)(F)F)nc3ccccc3n12	3.16µM
COc1ncccc1-c1cc2c(ccn2CC2CCN([S+](C)(=O)[O-])CC2)c(N2CCOCC2)n1	n
O=C(NCc1ccco1)N1CCOc2ccc(CN3CCc4ccccc4C3)cc2C1	n
Cc1ccc(NC(=O)O[C@@H]2CC[C@]3(C)[C@H](CC[C@H]4OC(=O)C[C@H]43)[C@]2(C)CO)cc1	n
CN1Cc2ncnc(N3CCN(Cc4ccccc4)CC3)c2CN(C2CCC2)C1=O	n
COc1cccc([S+](=O)([O-])N2CCC(N3Cc4ccccc4C3=O)CC2)c1	n
O=C(NCC1CC1)c1cccc(OC2CN(C3CCSCC3)C2)c1	n
CC1CCCN(Cc2cn3c(-c4cccc(Br)c4)nnc3s2)C1 (configuration not stated)	n
Cc1nc(C2(C)CCN(C(=O)CCc3nc4ccccc4[nH]3)CC2)no1	n
COC(=O)c1ccc2nc(C[C@@H]3C[C@@H](C(C)C)[C@H](CN(C)C)C=C3C)[nH]c2c1	12.6µM
CC(=O)NC1(C)CCN(Cc2ccc(-c3ccc(N4CCOCC4)cc3)cc2)C1 (configuration not stated)	n
CC(Cc1ccc2c(c1)OCO2)CN1CCC(CO)(CN2CCCC2)CC1 (configuration not stated)	5.01µM
SMILES	Pf Dd2 inh
Cc1nc(N2CCC(NC(=O)c3ccsc3)CC2)cc(C(F)(F)F)n1	n
O=C1Nc2ccccc2O[C@H]2C[C@@H]1N(C(=O)NCc1ccccc1)C2	n
CCc1cccc(NC(=O)CN2C(=O)NC3(CCC(C)CC3)C2=O)c1 (configuration not stated)	n
O=C(Nc1ccc(F)c(Cl)c1)C1CCc2sc(C(=O)N3CCOCC3)cc2C1 (configuration not stated)	n
COCc1cc(C[C@@H]2CC[C@H](O)[C@@H](CN(C(=O)Nc3ccccc3OC)C(=O)Nc3ccccc3OC)O2)no1	n
O=C(O)COc1ccc(-c2nccc3c2C(=O)N(Cc2c[nH]c4ccccc24)CC(COc2cccc(N4CCOCC4)c2)O3)cc1 (configuration not stated)	n
c1csc(-c2nc3ccncc3[nH]2)c1	18µM!
CC(C)OCCCNC(=O)CC1=C2CCCCC2N(C(C)C)C1=O (configuration not stated)	n
COc1ccc(OC)c(NC(=O)CC2CCCCN(C)C2=O)c1 (configuration not stated)	n
O=C(N[C@H]1CCN2C(=O)c3cc(-c4ccccc4)ccc3NC(=O)[C@H]12)c1cnccn1	11µM
COc1cc(C)ccc1OCc1cc(C(=O)NCc2n[nH]c3c2CCC3)no1	n
Cc1ccccc1C(=O)N1CCCC(Nc2ccc(F)cc2)C1 (configuration not stated)	n
O=C(NC1CCCC1)c1ccc2c(=O)n(Cc3ccccc3)c(SCc3ccc([N+](=O)[O-])cc3)nc2c1	3.2µM
Cn1cc(CN2CCNc3cc(-c4ccccc4)ncc3C2)cn1	n
CCCn1ccc2oc(C)c(C(=O)NCc3ccc(CC)cc3)c2c1=O	n
COc1cccc(CN2Cc3cc(NC(=O)c4cc(OC)cc(OC)c4)ccc3OCC2=O)c1	4.5µM
O=c1n(-c2ccncc2)nc2n1CCN(Cc1cccc3ccccc13)C2	n
CC(C)[C@@H]1CN(C(=O)c2ccc(=O)n(C)n2)C[C@H]1NS(=O)(=O)N(C)C	n
C[C@H](C(=O)N1CCCC1)C1CC[C@@]2(C)Cc3sc(CS(=O)(=O)C(C)(C)C)nc3[C@@H](C)[C@@H]2[C@H]1O (some centres not stated)	n
CN(C)C(=O)CN1CCCC(N2CCN(c3cccc(C(F)(F)F)c3)CC2)C1 (configuration not stated)	n
O=C1N(CCc2ccccc2)c2ccccc2C12CCN([S+](=O)([O-])c1cccs1)C2 (configuration not stated)	7.94µM!
COCCOC1CCOC2(CCN(C(=O)Nc3ccccc3)CC2)C1 (configuration not stated)	n
COC(=O)c1ccc(Cn2c(SCc3ccccc3F)nc3ccncc32)cc1	n
COC1CCOC2(CCN(C(=O)COc3ccccc3)CC2)C1 (configuration not stated)	n
Cc1ccsc1C(=O)N1CCC2(CC1)CC(N(Cc1ccc(F)cc1)C1CC1)CCO2 (configuration not stated)	10µM
SMILES	Pf Dd2 inh
CN(Cc1cccnc1)c1nc2c(c(=O)[nH]1)CCN(Cc1ccc(Cl)cc1F)CC2	n[5.79 µM]
O=C1c2[nH]nc(-c3ccccc3O)c2C(c2cccc(O)c2)N1Cc1ccncc1 (configuration not stated)	n
COCCOC1CN(C2CCN(Cc3cccc(F)c3)CC2)C12CCCCC2 (configuration not stated)	3.5µM
COc1ccc(-c2noc(-c3nnn4c3COC(c3ccc(F)cc3)C4)n2)cc1F (configuration not stated)	n
O=C1c2cnc(-c3cccc(CO)c3)nc2OCCN1c1cccc(C(F)(F)F)c1	14µM
Cc1nc2cccnc2n1CC1CCCN(S(=O)(=O)c2cccc(Br)c2)C1 (configuration not stated)	6.31µM
Cc1ccccc1[C@H]1[C@@H](C(=O)N(C)Cc2cccnc2)C[C@@](C)(C(=O)O)N1C	n
O=S(=O)(c1cccc(F)c1)N1CC(c2nnc(-c3ccncc3)o2)C2(CCOCC2)C1 (configuration not stated)	n
COc1ccc(-n2nc(C3CCN(C(=O)c4ccc(F)cc4)CC3)[nH]c2=O)cc1	n
Cc1noc(C)c1CCC(=O)N1CCn2nc(Cc3ccccc3)cc2C1	n
CC(=O)c1cc(C(=O)N2CCC(n3nccc3NC(=O)CC(C)C)CC2)cs1	n
COC(=O)N1CC2(Cc3ccccc3N(C(C)=O)C2)C1	n
NCC(=O)N1Cc2ccccc2CC2(CCCN(CC3CCCC3)C2)C1 (configuration not stated)	7.9µM
Cc1ccc(CCNC(=O)c2cc3sccc3n2Cc2ccc(C)cc2)cc1	n
CC1(C)[C@H](Cc2cc(CN3CCOCC3)on2)C[C@@H]1NC(=O)Nc1ccc(F)cc1	n
CC(C)(C)NC(=O)N1CCCN(C(=O)C2CC2)C(c2ccccc2)CC(=O)NCC1 (configuration not stated)	n
CO[C@H]1C(=O)N(C2CCN(Cc3ccc(C)s3)CC2)[C@H]1c1ccncc1	n
Cn1cnnc1CC1CCNCC1	n
CCO[C@H]1CN(C(=O)c2ccccc2OC(F)(F)C(F)F)C[C@@H]1O	n
CO[C@H]1C(=O)N(C2CCN(C(=O)c3cnccc3C)CC2)[C@H]1c1ccncc1	n
